Results from PubChem BioAssay (NCI).
About 79,000 compounds went through this panel and 15% of them were active in at least one assay; those are over-represented in the sample as a whole. Activity calls are given as the source filed them. No stated cut-off is given here; in the data, active means growth inhibition above about 70%; inactive means the rest.

How the values were obtained:
[1] = NCI Yeast Anticancer Drug Screen. Data for the wt2 strain (AID 169);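 further: 0% = growth of vehicle-treated yeast cultures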; details: S. cerevisiae wt2 strain growth inhibition, stronger effect = higher value
Outline: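 The panel's yeast strains carry defined changes in DNA repair or cell cycle genes. Each strain is grown with compound, and growth loss is scored relative to vehicle.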

[2] = NCI Yeast Anticancer Drug Screen. Data for the mlh1 strain (AID 171);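 further: 0% = growth of vehicle-treated control cultures of the same strain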; details: S. cerevisiae mlh1 strain growth inhibition, stronger effect = higher value
Outline: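 Inhibition values reflect reduced yeast growth in the presence of compound, referenced to vehicle controls, using a strain chosen for its alteration in DNA repair or cell cycle control.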

[3] = NCI Yeast Anticancer Drug Screen. Data for the sgs1 strain (AID 173);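 further: 0% = growth of vehicle-only control cultures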; details: S. cerevisiae sgs1 mutant, stronger effect = higher value
Outline: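 Vehicle-treated cultures served as reference for growth inhibition of a yeast strain altered in DNA damage repair or cell cycle control after compound exposure.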

[4] = NCI Yeast Anticancer Drug Screen. Data for the mlh1 rad18 strain (AID 175); details: S. cerevisiae mlh1 rad18 strain growth inhibition, stronger effect = higher value
Outline: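 Inhibition values reflect reduced growth of mutant yeast versus vehicle-treated controls following compound exposure; the mutations affect DNA damage repair.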

[5] = NCI Yeast Anticancer Drug Screen. Data for the rad18 strain (AID 177); details: S. cerevisiae rad18 mutant growth inhibition, stronger effect = higher value
Outline: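 Steps: expose repair-mutant yeast to compound; measure growth; express as inhibition relative to vehicle control.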

[6] = NCI Yeast Anticancer Drug Screen. Data for the rad52 strain (AID 147);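 further: 0% = growth of vehicle-treated control cultures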; details: S. cerevisiae rad52 mutant growth inhibition, stronger effect = higher value
Outline: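 Inhibition of yeast growth, referenced to vehicle controls, was the measured output for a strain with defective DNA damage repair.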

[7] = NCI Yeast Anticancer Drug Screen. Data for the wt1 strain (AID 149);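 further: 0% = growth of vehicle-treated wt1 cultures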; details: S. cerevisiae wt1 strain (SPY 50644) growth inhibition, stronger effect = higher value
Outline: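 Using yeast strain wt1, compound-induced growth inhibition was determined against vehicle-treated cultures.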

[8] = NCI Yeast Anticancer Drug Screen. Data for the rad50EPP+ strain (AID 151);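 further: 0% = growth of vehicle-treated control cultures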; details: S. cerevisiae rad50 mutant strain, stronger effect = higher value
Outline: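 Genetically defined yeast (rad50EPP+, DNA damage repair alteration) is grown with compound, and inhibition of growth is expressed relative to vehicle-treated controls.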

[9] = NCI Yeast Anticancer Drug Screen. Data for the mgt1 strain (AID 153); details: S. cerevisiae mgt1 mutant growth inhibition, stronger effect = higher value
Outline: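 In the mgt1 strain, test compounds were added and growth inhibition was determined relative to vehicle-treated controls.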

[10] = NCI Yeast Anticancer Drug Screen. Data for the rad50 strain (AID 155);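 further: 0% = growth of vehicle-only cultures of the same strain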; details: S. cerevisiae rad50 strain growth inhibition, stronger effect = higher value
Outline: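 Relative growth inhibition (compound vs vehicle) was measured in yeast with a defined repair-gene alteration.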

[11] = NCI Yeast Anticancer Drug Screen. Data for the mec2-1 strain (AID 157); details: S. cerevisiae mec2-1 strain, stronger effect = higher value
Outline: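 Each compound was tested on mec2-1 yeast, a strain altered in DNA damage repair or cell cycle control. Growth inhibition is reported relative to vehicle.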

[12] = NCI Yeast Anticancer Drug Screen. Data for the rad14 strain (AID 159);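 further: 0% = growth of vehicle-treated control cultures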; details: S. cerevisiae rad14 strain growth inhibition, stronger effect = higher value
Outline: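 Screen for anticancer potential: a yeast strain altered in DNA damage repair is grown with compound, and reduced growth is quantified against vehicle controls.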

[13] = NCI Yeast Anticancer Drug Screen. Data for the sgs1 mgt1 strain (AID 161);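 further: 0% = growth of cultures given vehicle only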; details: S. cerevisiae sgs1 mgt1 strain, stronger effect = higher value
Outline: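 Genetically altered yeast, compound exposure, growth inhibition relative to vehicle.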

[14] = NCI Yeast Anticancer Drug Screen. Data for the CLN2oe strain (AID 163);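 further: 0% = growth of vehicle-only control cultures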; details: S. cerevisiae CLN2oe strain, stronger effect = higher value
Outline: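 First, the altered yeast strain was treated with each compound; second, its growth was measured; finally, inhibition was derived by comparison with vehicle controls.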

[15] = NCI Yeast Anticancer Drug Screen. Data for the cln2 rad14 strain (AID 165);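 further: 0% = growth equal to vehicle treated cultures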; details: S. cerevisiae cln2 rad14 strain, stronger effect = higher value
Outline: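 Test compounds were added to cln2 rad14 yeast cultures; inhibition of growth was then determined by comparison with vehicle treatment.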

[16] = NCI Yeast Anticancer Drug Screen. Data for the bub3 strain (AID 167); details: S. cerevisiae bub3 mutant strain, stronger effect = higher value
Outline: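 Screening used yeast with an engineered genetic alteration affecting cell cycle control. Compound-exposed cultures were compared with vehicle cultures, and reduced growth was taken as inhibition.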

[17] = at 5.0 µM (retest, dose inferred, filed as 0.5)
[18] = at 50.0 µM (retest, dose inferred, filed as 5.0)

Measured: growth inhibition

O=C(NCCCCCCCN1CCCCCCC1)C(C1CCCCC1)C1CCCCC1
inactive: [1]; at 1.2 µM 37% | [1]; at 3.7 µM 56% | [2]; at 1.2 µM 44% | [2]; at 3.7 µM 48% | [3]; at 1.2 µM 59% | [3]; at 3.7 µM 67% | [4]; [17] 17% | [5]; at 1.2 µM 51% | [5]; at 3.7 µM 64%
active: [1]; at 11.0 µM 95% | [1]; at 33.0 µM 98% | [1]; at 100.0 µM 99% | [2]; at 11.0 µM 95% | [2]; at 33.0 µM 98% | [2]; at 100.0 µM 99% | [3]; at 11.0 µM 95% | [3]; at 33.0 µM 98% | [3]; at 100.0 µM 99% | [4]; [18] 98% | [4]; at 50.0 µM 99.2% | [5]; at 11.0 µM 92% | [5]; at 33.0 µM 97% | [5]; at 100.0 µM 98%

CCOC(=O)C1=C(C(=O)c2ccccc2)C(c2ccccc2[N+](=O)[O-])C(C(=O)c2ccccc2)=C(C(=O)OCC)N1
active: [10]; at 50.0 µM 71.6% | [16]; [18] 86%
inactive: [6]; at 1.2 µM -2% | [6]; at 3.7 µM 0% | [6]; at 11.0 µM -1% | [6]; at 33.0 µM 1% | [6]; at 100.0 µM 11% | [7]; at 1.2 µM -2% | [7]; at 3.7 µM -1% | [7]; at 11.0 µM -1% | [7]; at 33.0 µM -1% | [7]; at 100.0 µM -4% | [8]; at 1.2 µM 1% | [8]; at 3.7 µM 7% | [8]; at 11.0 µM 13% | [8]; at 33.0 µM 18% | [8]; at 100.0 µM 27% | [9]; at 1.2 µM 0% | [9]; at 3.7 µM 1% | [9]; at 11.0 µM 0% | [9]; at 33.0 µM 1% | [9]; at 100.0 µM 35% | [10]; at 1.2 µM 0% | [10]; at 3.7 µM -1% | [10]; [17] 2% | [10]; at 11.0 µM -2% | [10]; at 33.0 µM 1% | [10]; [18] 60% | [10]; at 100.0 µM 17% | [11]; at 1.2 µM -3% | [11]; at 3.7 µM -3% | [11]; [17] -4% | [11]; at 11.0 µM -3% | [11]; at 33.0 µM -1% | [11]; [18] 20% | [11]; at 50.0 µM 18.6% | [11]; at 100.0 µM 10% | [12]; at 1.2 µM 0% | [12]; at 3.7 µM 2% | [12]; at 11.0 µM 8% | [12]; at 33.0 µM 9% | [12]; at 100.0 µM 29% | [13]; [17] 9% | [13]; [18] 16% | [13]; at 50.0 µM 41.8% | [14]; at 1.2 µM 0% | [14]; at 3.7 µM 0% | [14]; at 11.0 µM 2% | [14]; at 33.0 µM 3% | [14]; at 100.0 µM 0% | [15]; [17] 7% | [15]; [18] 39% | [15]; at 50.0 µM 16.9% | [16]; at 1.2 µM 6% | [16]; at 3.7 µM 8% | [16]; [17] 3% | [16]; at 11.0 µM 11% | [16]; at 33.0 µM 10% | [16]; at 50.0 µM 19% | [16]; at 100.0 µM 42% | [1]; at 1.2 µM -2% | [1]; at 3.7 µM -1% | [1]; at 11.0 µM -1% | [1]; at 33.0 µM 0% | [1]; at 100.0 µM 10% | [2]; at 1.2 µM -1% | [2]; at 3.7 µM -2% | [2]; at 11.0 µM -2% | [2]; at 33.0 µM 1% | [2]; at 100.0 µM 20% | [3]; at 1.2 µM -2% | [3]; at 3.7 µM 1% | [3]; at 11.0 µM 5% | [3]; at 33.0 µM 7% | [3]; at 100.0 µM 17% | [4]; [17] -21% | [4]; [18] 61% | [4]; at 50.0 µM 65.6% | [5]; at 1.2 µM 0% | [5]; at 3.7 µM 1% | [5]; at 11.0 µM 1% | [5]; at 33.0 µM 7% | [5]; at 100.0 µM 39%

O=C1C2C=CC1C1C(=O)OC(=O)C21 (centres undefined)
active: [10]; [18] 77% | [10]; at 50.0 µM 83.2% | [11]; at 50.0 µM 90.8% | [13]; at 50.0 µM 89.2% | [15]; at 50.0 µM 91.8% | [16]; at 50.0 µM 89.8% | [4]; at 50.0 µM 82.9%
inactive: [6]; at 1.2 µM -18% | [6]; at 3.7 µM -15% | [6]; at 11.0 µM -8% | [6]; at 33.0 µM -14% | [6]; at 100.0 µM -24% | [7]; at 1.2 µM -50% | [7]; at 3.7 µM -45% | [7]; at 11.0 µM -45% | [7]; at 33.0 µM -52% | [7]; at 100.0 µM -51% | [8]; at 1.2 µM -17% | [8]; at 3.7 µM -21% | [8]; at 11.0 µM -20% | [8]; at 33.0 µM -11% | [8]; at 100.0 µM -45% | [9]; at 1.2 µM -29% | [9]; at 3.7 µM -13% | [9]; at 11.0 µM -6% | [9]; at 33.0 µM -17% | [9]; at 100.0 µM -28% | [10]; at 1.2 µM -3% | [10]; at 3.7 µM -2% | [10]; [17] 49% | [10]; at 11.0 µM 16% | [10]; at 33.0 µM 13% | [10]; at 100.0 µM -2% | [11]; at 1.2 µM -54% | [11]; at 3.7 µM -52% | [11]; [17] 48% | [11]; at 11.0 µM -44% | [11]; at 33.0 µM -51% | [11]; [18] 58% | [11]; at 100.0 µM -45% | [12]; at 1.2 µM -57% | [12]; at 3.7 µM -44% | [12]; at 11.0 µM -48% | [12]; at 33.0 µM -48% | [12]; at 100.0 µM -43% | [13]; [17] 1% | [13]; [18] -6% | [14]; at 1.2 µM -8% | [14]; at 3.7 µM -6% | [14]; at 11.0 µM -24% | [14]; at 33.0 µM -27% | [14]; at 100.0 µM -25% | [15]; [17] 61% | [15]; [18] 25% | [16]; at 1.2 µM -19% | [16]; at 3.7 µM -10% | [16]; [17] 33% | [16]; at 11.0 µM -22% | [16]; at 33.0 µM -7% | [16]; [18] 14% | [16]; at 100.0 µM -23% | [1]; at 1.2 µM -25% | [1]; at 3.7 µM -9% | [1]; at 11.0 µM -35% | [1]; at 33.0 µM -32% | [1]; at 100.0 µM -34% | [2]; at 1.2 µM -45% | [2]; at 3.7 µM -53% | [2]; at 11.0 µM -39% | [2]; at 33.0 µM -64% | [2]; at 100.0 µM -55% | [3]; at 1.2 µM -28% | [3]; at 3.7 µM -31% | [3]; at 11.0 µM -34% | [3]; at 33.0 µM -20% | [3]; at 100.0 µM -39% | [4]; [17] 53% | [4]; [18] 41% | [5]; at 1.2 µM -23% | [5]; at 3.7 µM -2% | [5]; at 11.0 µM 3% | [5]; at 33.0 µM -28% | [5]; at 100.0 µM -10%
